Results reported in PubChem BioAssay (NCI).
Compounds without any hit were thinned out: in the full panel of roughly 83,000, 20% have a hit.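 Percent growth is the endpoint: 0 to 100 indicates growth inhibition (40 means 60% inhibition), 0 means no net growth, and negative values indicate cell death.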 Activity calls are given as the source filed them. Rule for the calls: active = growth percent below 10; inactive = the rest.

Tests used:
Assay in all cases: NCI-60 one-dose screen, 48 h (100 = growth as untreated, 0 = no growth, -100 = all killed)
Conditions in all cases: 10 µM unless noted
T-47D breast = test system: T-47D breast
BT-549 breast = test system: BT-549 breast
MDA-MB-435 melanoma = test system: MDA-MB-435 melanoma
SW-620 colon = test system: SW-620 colon
MCF7 breast = test system: MCF7 breast
HCT-116 colon = test system: HCT-116 colon
HCC-2998 colon = test system: HCC-2998 colon
KM12 colon = test system: KM12 colon

Measured: growth

Cc1[nH]c(C(=O)Nc2ccccc2OCc2cccc(C(=O)NC3CCNC3)c2)c(Cl)c1Cl (stereo not given)
active: MDA-MB-435 melanoma -53% | SW-620 colon -66.3% | MCF7 breast -73.9% | HCT-116 colon -61.2% | HCC-2998 colon 5.81% | KM12 colon -1.67%
inactive: T-47D breast 53.9% | BT-549 breast 83.8%

CCc1cc(OC(=O)N2CCC(N3CCCCC3)CC2)ccc1Nc1cc(-c2ccc(-n3cccn3)cc2)[nH]n1
inactive: T-47D breast 97.2% | BT-549 breast 87.6% | MDA-MB-435 melanoma 37.3% | HCC-2998 colon 83.8% | KM12 colon 70.1%
active: SW-620 colon -38.3% | MCF7 breast 6.81% | HCT-116 colon -64.1%

COc1ccc(/C=N/N=C(/c2ccccc2)c2ccc3nc(-c4ccc(Cl)cc4)[nH]c3c2)cc1
inactive: T-47D breast 63.5% | BT-549 breast 85.7% | MDA-MB-435 melanoma 85% | SW-620 colon 88.3% | MCF7 breast 72% | HCT-116 colon 75.4% | HCC-2998 colon 89.6% | KM12 colon 75.8%

O=C(N/N=C\c1ccc(F)cc1)c1ccc2nc(-c3ccc(Br)cc3)[nH]c2c1
inactive: T-47D breast 75.6% | BT-549 breast 73.5% | MDA-MB-435 melanoma 40.7% | HCC-2998 colon 31.3% | KM12 colon 16%
active: SW-620 colon 2.87% | MCF7 breast 9.41% | HCT-116 colon -21%

CC(=O)C1=C(C)NC(NNc2ccccc2)=NC1c1ccc([N+](=O)[O-])cc1 (stereo not given)
inactive: T-47D breast 83.3% | BT-549 breast 103% | MDA-MB-435 melanoma 77% | SW-620 colon 73.6% | MCF7 breast 75% | HCT-116 colon 85.7% | HCC-2998 colon 97% | KM12 colon 67.3%

CCNCCOc1ccc(/C(=C(/CC)c2ccc(Cl)cc2)c2ccc(OCCCN(C)C)cc2)cc1
active: T-47D breast -60.2% | BT-549 breast -91.7% | MDA-MB-435 melanoma -74.2% | SW-620 colon -62.1% | MCF7 breast -82.5% | HCT-116 colon -72.4% | HCC-2998 colon -84.2% | KM12 colon -85.3%

CCCCCCNC(=O)Oc1ccc(/C(=C(/C)c2ccc(OC)cc2)c2ccc(OCCN3CCCCCC3)cc2)cc1
active: T-47D breast -19.1% | SW-620 colon -41.4% | MCF7 breast -30.3% | HCT-116 colon -86.6%
inactive: BT-549 breast 70.3% | MDA-MB-435 melanoma 24.1% | HCC-2998 colon 24.4% | KM12 colon 16.7%

O=C(/C=C/c1ccc(F)cc1)Nc1cccc2cccnc12
active: MCF7 breast 6.92%
inactive: T-47D breast 32.8% | BT-549 breast 115% | MDA-MB-435 melanoma 107% | SW-620 colon 101% | HCT-116 colon 95.9% | HCC-2998 colon 88% | KM12 colon 95%

Cc1ccccc1N1CCN(C2=C(Cl)C(=O)c3ncccc3C2=O)CC1
inactive: BT-549 breast 99.1% | HCC-2998 colon 105% | KM12 colon 87.2%
active: T-47D breast -52.5% | MDA-MB-435 melanoma -62.9% | SW-620 colon -27.8% | MCF7 breast -29.3% | HCT-116 colon -95.2%

COc1cc(-c2nc(-c3ccccc3)[nH]c2-c2ccnc(NCCCNS(=O)(=O)c3cccc(F)c3)n2)ccc1F
inactive: T-47D breast 66.5% | BT-549 breast 128% | MDA-MB-435 melanoma 82% | SW-620 colon 106% | MCF7 breast 83.1% | HCT-116 colon 75.1% | HCC-2998 colon 142% | KM12 colon 85.8%

O=C1Nc2ccc(F)cc2/C1=C\C(=O)c1ccc(NS(=O)(=O)c2ccccc2)cc1
inactive: T-47D breast 96.7% | BT-549 breast 111% | MDA-MB-435 melanoma 92.5% | SW-620 colon 43.1% | MCF7 breast 22.5% | HCT-116 colon 56.9% | HCC-2998 colon 116% | KM12 colon 102%

CC/C(=C(/c1ccc(Cl)cc1)c1ccc(OCCN)cc1)c1ccccc1
inactive: T-47D breast 93.1% | BT-549 breast 129% | MDA-MB-435 melanoma 96.7% | SW-620 colon 16.5% | MCF7 breast 54.9% | HCT-116 colon 56% | HCC-2998 colon 83.7% | KM12 colon 84.7%

O=S(=O)(Oc1ccc(-c2cn3ccsc3n2)cc1)c1cccc(C(F)(F)F)c1
inactive: T-47D breast 103% | BT-549 breast 119% | MDA-MB-435 melanoma 99.5% | SW-620 colon 97.4% | MCF7 breast 90.1% | HCT-116 colon 104% | HCC-2998 colon 120% | KM12 colon 102%

O=C(N/N=C\c1ccc([N+](=O)[O-])cc1)c1ccc2nc(-c3ccc(Br)cc3)[nH]c2c1
inactive: MDA-MB-435 melanoma 23.9% | KM12 colon 11.7%
active: T-47D breast 9.87% | BT-549 breast 6.72% | SW-620 colon 5.34% | MCF7 breast -4.44% | HCT-116 colon -37.2% | HCC-2998 colon 5.66%

C[C@H]1OCC2(CCN(c3cnc(C(=O)Nc4cc(F)cc5cccnc45)cn3)CC2)[C@H]1N
inactive: T-47D breast 35.3% | BT-549 breast 91.5% | MDA-MB-435 melanoma 79.7% | HCT-116 colon 13.9% | HCC-2998 colon 78.3% | KM12 colon 82.5%
active: SW-620 colon 4.8% | MCF7 breast 1.15%

CN1CCN(Cc2ccc(NC(=O)c3cncc(C#Cc4cnc5ccc(NCCO)nn45)c3)cc2C(F)(F)F)CC1
inactive: T-47D breast 21.5%
active: BT-549 breast -32.2% | MDA-MB-435 melanoma -6.87% | SW-620 colon -13.2% | MCF7 breast -43.5% | HCT-116 colon 0.878% | HCC-2998 colon -8.28% | KM12 colon -4.28%

O=C(CSc1nc2ccccc2c(=O)n1-c1ccc(Cl)cc1)N/N=C/c1ccc(Oc2ccc(Cl)cc2)cc1
inactive: T-47D breast 30.1% | MDA-MB-435 melanoma 25.1% | MCF7 breast 15.5% | HCC-2998 colon 20.3% | KM12 colon 17.4%
active: BT-549 breast -17.7% | SW-620 colon 2.62% | HCT-116 colon -67.8%

O=C(CSc1nnc(-c2cccs2)n1-c1ccccc1)Nc1ccccc1
inactive: T-47D breast 78.4% | BT-549 breast 85.5% | MDA-MB-435 melanoma 57.9% | SW-620 colon 87.2% | MCF7 breast 80.3% | HCT-116 colon 75.4% | HCC-2998 colon 111% | KM12 colon 84.8%

O=C(/C=C/c1ccc(Cl)c(Cl)c1)Nc1ncc(Cc2ccc(Cl)c(Cl)c2)s1
inactive: T-47D breast 24.6% | BT-549 breast 47.4% | MDA-MB-435 melanoma 26.9% | SW-620 colon 33.3% | MCF7 breast 28.7% | HCT-116 colon 26.6% | HCC-2998 colon 41.2% | KM12 colon 13.3%

Cc1[nH]c(C(=O)Nc2ccc(C(N)=O)cc2N2CCOC(C)C2)c(Cl)c1Cl (stereo not given)
inactive: T-47D breast 83% | BT-549 breast 98.3% | MDA-MB-435 melanoma 96.1% | SW-620 colon 109% | MCF7 breast 93% | HCT-116 colon 92% | HCC-2998 colon 105% | KM12 colon 104%

Cn1cc(-c2nn3cc(-c4ccncc4)nc3s2)c2cc(F)ccc21
inactive: T-47D breast 41.4% | BT-549 breast 64.6% | MDA-MB-435 melanoma 83.2% | SW-620 colon 68.9% | MCF7 breast 18.2% | HCT-116 colon 45.7% | HCC-2998 colon 91.4% | KM12 colon 81.8%

CCCC/C(=C\c1ccc(O)c(O)c1)C(=O)NC(Cc1ccccc1)C(=O)C(=O)NCCc1ccc(OC)cc1 (stereo not given)
inactive: T-47D breast 94.9% | BT-549 breast 84.1% | MDA-MB-435 melanoma 94.3% | SW-620 colon 101% | MCF7 breast 95% | HCT-116 colon 92.4% | HCC-2998 colon 102% | KM12 colon 97.9%

CNC(=O)Nc1ccc(Nc2cc(-c3ccc(-n4cccn4)cc3)[nH]n2)c(C)c1
inactive: T-47D breast 104% | BT-549 breast 111% | MDA-MB-435 melanoma 105% | SW-620 colon 126% | MCF7 breast 81.2% | HCT-116 colon 107% | HCC-2998 colon 123% | KM12 colon 101%

NC1[C@H]2CN(c3cnc(C(=O)Nc4cc(F)cc5cccnc45)cn3)C[C@@H]12 (stereo not given in full)
active: MCF7 breast 6.12%
inactive: T-47D breast 32.4% | BT-549 breast 91.8% | MDA-MB-435 melanoma 90% | SW-620 colon 47.6% | HCT-116 colon 10.7% | HCC-2998 colon 84.3% | KM12 colon 87.4%

CCc1nnc(NC(=O)c2cc(-c3ccc(Cl)cc3Cl)oc2C)s1
inactive: T-47D breast 61.7% | BT-549 breast 90.4% | MDA-MB-435 melanoma 90.6% | SW-620 colon 93.3% | MCF7 breast 84.9% | HCT-116 colon 42.2% | HCC-2998 colon 111% | KM12 colon 72.7%

Cc1ccc2c(n1)C(=O)C(Cl)=C(Nc1ccccc1C(=O)OC(C)(C)C)C2=O
active: T-47D breast -25.2% | SW-620 colon -28.3% | MCF7 breast -60.1% | HCT-116 colon -84.6%
inactive: BT-549 breast 38.6% | MDA-MB-435 melanoma 84.7% | HCC-2998 colon 92.3% | KM12 colon 99.1%

CN1CCN(CCNc2nc(-c3cccc(NS(=O)(=O)c4cccc5c(N(C)C)cccc45)c3)cs2)CC1
inactive: T-47D breast 39.6% | BT-549 breast 58.6% | MDA-MB-435 melanoma 66% | SW-620 colon 70.5% | MCF7 breast 11.1% | HCT-116 colon 32.2% | HCC-2998 colon 49.5% | KM12 colon 77.3%

CN(C)CCCOc1ccc(C(=C(c2ccccc2)C2CCCC2)c2ccc(OCCCN(C)C)cc2)cc1
active: T-47D breast -76.6% | BT-549 breast -83.3% | MDA-MB-435 melanoma -62.8% | SW-620 colon -34.2% | MCF7 breast -65.8% | HCT-116 colon -44.7% | HCC-2998 colon -83.9% | KM12 colon -96.9%

Fc1cccc(Cl)c1/C=N/Nc1nc(N/N=C/c2c(F)cccc2Cl)nc(N2CCCCC2)n1
inactive: T-47D breast 11% | BT-549 breast 68.4% | SW-620 colon 17.2% | HCT-116 colon 19.5% | HCC-2998 colon 24.4% | KM12 colon 10.8%
active: MDA-MB-435 melanoma 3.75% | MCF7 breast 3.1%

Cn1c2nc3ccccc3c-2cc2ccccc21
inactive: T-47D breast 37.4% | BT-549 breast 101% | MDA-MB-435 melanoma 39.5% | SW-620 colon 28.3% | MCF7 breast 10.9% | HCT-116 colon 22.1% | HCC-2998 colon 52.9% | KM12 colon 31.8%
